# Compound activity deposited in PubChem BioAssay by Broad Institute.
# Wnt bcat act – activates Wnt/beta-catenin signaling in a reporter cell assay | activator, plate reader | activation, % at 9.35 µM | 1.2% of 300,000 active; in the data active means activation above about 30%, passing the limit was not always enough; inconclusive means no clear call, values can overlap the other calls;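 further: 0% = neutral control wells and 100% = positive control wells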
# miR-122 sensor – blocks miR-122 activity in Huh7 sensor cells. activation (reporter increase), % at 12.5 µM. 0.3% of 340,000 active. Huh7 miR-122 Renilla luciferase sensor, 48 h; neutral wells = 0, positive control = 100;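 active means mean replicate activation score at least 90 and every replicate individually at or above 90; inconclusive means only one of the two criteria met; inactive means neither criterion met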;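 further: higher luciferase means less miR-122 activity so hits act as miR-122 inhibitors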
# esBAF inh – inhibitors of esBAF chromatin remodeling in mouse ES cells; 2% of 350,000 active; Bmi1-luciferase knock-in reporter, 24 h; 100% = twice the neutral-well signal; reporter increase, % at 12.5 µM; in the data active means activation above about 40%; inconclusive means no clear call, values can overlap the other calls;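 further: 0% = median of the plate's neutral control wells and 100% = double that signal; a rise in the Bmi1 reporter signal indicates esBAF inhibition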
# MITF act – MITF TRPM1 promoter activation in melanoma cells; 0.75% of 300,000 active; SK-MEL-5 TRPM1-promoter luciferase, 24 h; % of positive control, neutral wells = 0; activation, % at 12.5 µM; AID 588334;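 active means mean activation of at least 80% with every replicate also reaching 80%; inconclusive means mean reaches 80% but some replicate falls short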;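 further: 0% = neutral control wells and 100% = parthenolide positive control wells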
# Env fusion inh – inhibitors of HIV Env-mediated cell fusion; HeLa-JRFL Env/CEM21 cell fusion, luciferase; inhibition, % at 12.3 µM; 1.1% of 360,000 active; AID 651610;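 active means mean replicate inhibition score of at least 50 and every replicate individually at or above 50; inconclusive means only one of the two criteria met; inactive means mean below 50 and not all replicates reaching 50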;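 further: 0% = plate neutral controls and 100% = maraviroc near 300 nM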
# * = called active by the depositor; i = inactive; u = inconclusive; x = no result shown; [ ] = remark or other dose. Most compounds without a hit are left out; they make up all but 3.4% or so of the library.
SMILES,Wnt bcat act,miR-122 sensor,esBAF inh,MITF act,Env fusion inh
COc1ccc(-c2nnc(Nc3nc4c(OC)cccc4s3)o2)cc1,x,17.4,6.4,-2.4,71.7*
COCCn1c(C)cc(C(=O)CSc2cc(C)c3ccccc3n2)c1C,x,3.9,6.6,15.1,x
O=C(O)C[C@H]1C[C@@H]2c3cc(NC(=O)CC4CC4)ccc3O[C@@H]2[C@@H](CO)O1,x,-8.7[16.7 µM],-1.9,x,-9.4[16.7 µM]
COc1cc2c(c(OC)c1OC)-c1ccc(N(C)CC(OC)OC)c(=O)cc1[C@@H](NC(C)=O)CC2,-14.3,x,x,-70.1,i
COc1ccc2cc3cc(C(=O)N4CCCC(C)C4)oc3nc2c1 (centres undefined),32.3*,2.0,15.9,48.1,-218.4
CCCC(=O)Nc1ccc2c(c1)C(=O)N(C)C[C@H](OC)[C@@H](C)CN(Cc1cccc(F)c1)[C@H](C)CO2,x,-2.9[16.7 µM],6.9,x,x
COc1cccc(C#Cc2cnc3c(c2)C(=O)N([C@@H](C)CO)C[C@H](C)[C@@H](CN(C)C(=O)C2CC2)O3)c1,x,6.3[16.7 µM],-1.7,x,9.4[16.7 µM]
Cc1ccc(S(=O)(=O)Nc2cccc3c2O[C@H](CN(C)Cc2ccc(Oc4ccccc4)cc2)[C@H](C)CN([C@H](C)CO)C3=O)cc1,x,40.4[16.7 µM],2.2,x,32.2[16.7 µM]
C[C@@H]1CN([C@@H](C)CO)C(=O)c2cc(NS(=O)(=O)c3cccs3)ccc2O[C@@H](C)CCCCO[C@H]1CN(C)Cc1ccc(C(F)(F)F)cc1,x,-8.9[16.7 µM],3.0,x,58.4*[16.7 µM]
S=C(NCc1ccc2c(c1)OCO2)Nc1ccc2nsnc2c1,-4.3,24.2,56.1*,32.5,-4.1
CN(Cc1ccccc1F)Cc1cc(=O)oc2cc(O)c(Cl)cc12,-1.8,-6.5,6.3,9.9,8.2
Cc1ccc(-c2ccc3c(c2)O[C@H](CN(C)Cc2cccnc2)[C@@H](C)CN([C@H](C)CO)S3(=O)=O)cc1,x,4.9[16.7 µM],-8.0,x,78.5*[16.7 µM]
COc1ccc([C@@H]2[C@@H]3C(=O)N(C(C)(C)C)C(=O)[C@@H]3[C@]3(Cc4ccc(Cl)cc4)C(=O)N(c4ccc(Br)cc4)C(=O)N23)cc1,-8.5,-14.5,-5.3,2.9,49.3
Nc1nc(NCc2ccccc2)nc(NCCO)c1[N+](=O)[O-],-0.6,-6.5,-5.5,0.5,63.2*
COc1cc(N=CC2=C(O)c3ccccc3C2=O)cc(OC)c1,0.1,-2.6,43.2*,62.1,-16.5
Cc1ccccc1S(=O)(=O)c1cc2ccccc2nc1N,-0.7,-4.0,4.2,-12.9,30.0
C[C@@H]1CN([C@@H](C)CO)C(=O)c2cc(C#CC3CCCCC3)cnc2O[C@H]1CN(C)C,x,-2.9[16.7 µM],-4.5,x,29.2[16.7 µM]
COc1ccc(Cl)cc1CC1(C)C(=O)Nc2ccc(S(=O)(=O)NC3CCCCC3)cc21 (centres undefined),-0.6,80.9,3.1,x,92.8*
CN(C)c1ccc(-c2noc(C3CCN(S(=O)(=O)c4cccc(Cl)c4)CC3)n2)cc1,x,x,x,-16.2,56.4*
CC(=O)c1ccc(Nc2nc(C)cc(C)n2)cc1,21.8,-5.4,50.1*,66.3,-40.7
CS/C(N)=N/C(=S)Nc1cccc(Cl)c1,45.1*,x,x,26.8,-269.5
O=c1cc(-c2ccccc2Cl)oc2c([N+](=O)[O-])c(O)cc(O)c12,-2.9,0.6,-18.4,-7.6,65.2*
C[C@@H]1CN([C@@H](C)CO)C(=O)c2cc(C#CC3CCCCC3)cnc2O[C@H]1CN(C)Cc1cccnc1,x,-5.5[16.7 µM],1.0,x,8.6[16.7 µM]
C[C@H](CO)N1C[C@H](C)[C@H](CN(C)S(=O)(=O)c2ccccc2)Oc2ccc(NC(=O)Nc3ccccc3)cc2CC1=O,x,-1.8[16.7 µM],-4.3,x,80.3*[16.7 µM]
C[C@@H]1CCCCO[C@H](CN(C)Cc2ccc(Cl)c(Cl)c2)[C@@H](C)CN([C@H](C)CO)C(=O)c2cc(NS(=O)(=O)c3ccc(F)cc3)ccc2O1,x,-4.2[16.7 µM],-4.0,x,-9.7[16.7 µM]
SMILES,Wnt bcat act,miR-122 sensor,esBAF inh,MITF act,Env fusion inh
O=C(NCCc1c[nH]c2ccccc12)c1cnc2sccn2c1=O,7.7,0.7,75.6*,37.0,-74.0
CC(=O)c1cc2c(cc1NC(=O)c1ccc(Cl)cc1)OCCO2,-2.4,x,-0.9,x,5.0
CC[C@@]12C(=O)N(c3cccc(F)c3)C(=O)N1[C@H](c1ccc(F)cc1)[C@@H]1C(=O)N(C3CCCCC3)C(=O)[C@@H]12,x,-3.6,x,-6.1,x
O=C(C[C@H]1C[C@@H]2c3cc(NC(=O)CC4CC4)ccc3O[C@@H]2[C@@H](CO)O1)NCc1ccc2c(c1)OCO2,x,-0.5[16.7 µM],-2.9,x,-27.0[16.7 µM]
C[C@H]1CN([C@@H](C)CO)C(=O)c2c(c3ccccc3n2C)-c2ccccc2CO[C@H]1CN(C)C(=O)Cc1ccccc1,x,x,-1.1,x,56.9*[16.7 µM]
C[C@@H]1CCCCO[C@H](CN(C)C(=O)Cc2ccccc2)[C@@H](C)CN([C@H](C)CO)C(=O)c2cc(NC(=O)c3ccccc3)ccc2O1,x,12.2[16.7 µM],0.0,x,-48.0[16.7 µM]
C[C@H]1CN([C@@H](C)CO)C(=O)Cc2cc(NS(=O)(=O)c3ccc(F)cc3)ccc2O[C@@H]1CN(C)Cc1ccc(C(F)(F)F)cc1,x,-0.4[16.7 µM],1.6,x,18.8[16.7 µM]
Cc1cccc(S(=O)(=O)N2C[C@@H](O)COC[C@@H]3O[C@H](CC(=O)N4CCN(C)CC4)CC[C@H]32)c1,x,-4.8[16.7 µM],-3.7,x,x
CCCn1c(Nc2nc3ccccc3n2C)nc2ccccc21,x,-10.3,-6.3,x,140.2*
O=C(O)C[C@@H]1C=C[C@H](NC(=O)Nc2ccccc2)[C@@H](CO)O1,x,x,-1.3,x,-3.8[16.7 µM]
COc1cccc(-c2cn(CC[C@H]3CC[C@H](NC(=O)CN(C)C)[C@@H](CO)O3)nn2)c1,x,x,-7.5,x,22.5[16.7 µM]
Cc1ccc(S(=O)(=O)N(C)C[C@@H]2Oc3ccc(NS(=O)(=O)c4ccc(Cl)cc4)cc3CC(=O)N([C@H](C)CO)C[C@@H]2C)cc1,x,-0.3[16.7 µM],0.7,x,56.0*[16.7 µM]
Oc1ccc(Cl)cc1CNc1nccs1,45.3*,-0.6,-1.2,x,8.3
COc1cccc(C(N)=O)c1,-1.2,1.1,-6.1,x,x
CCC(=O)Nc1c(-c2ccc3ccccc3c2)nc2ccccn12,8.8,3.3,10.8,15.3,-18.5
CC(C)n1cnc2cc(NC(=O)c3ccco3)ccc21,18.7,x,16.8,56.7,-22.8
CC(=O)c1c(C)[nH]c(C(=O)Nc2cccc(C)c2C)c1C,0.5,x,7.2,1.1,-43.0
Cc1ccc(C(=O)Nc2cc3c(cc2Cl)OCCCO3)cc1,x,-3.8,68.7*,71.5,x
CO[C@H]1CN(C)C(=O)c2cc(NC(=O)Nc3ccc(Cl)c(Cl)c3)ccc2OC[C@H](C)NC[C@H]1C,x,-50.9[16.7 µM],2.3,x,13.8[16.7 µM]
CCC1(CC)Nc2ccccc2C(=O)N1c1ccc(NC(C)=O)cc1,9.2,-3.8,5.7,8.5,x
CCCCN1C(=O)/C(=C/C=C2\SCCN2C)SC1=S,11.4,x,x,91.6*,-28.8
c1ccc(Cn2ncc3c(NCc4ccco4)ncnc32)cc1,0.3,-0.6,-3.6,-7.9,-28.3
O=C(/C=C(\Nc1cccc(Cl)c1F)c1ccccc1)c1ccccc1,46.8*,x,x,x,-35.5
CC1(C)Cc2c(sc3nc(-c4cc5ccccc5o4)n(N)c(=O)c23)CO1,x,-16.9,48.3*,129.4*,-75.7
COc1ccc(C(=O)c2c[nH]c(C(=O)NCCCn3ccnc3)c2)cc1,39.7*,1.0,5.0,-5.2,-4.2
O=c1cnn(-c2ccc(Cl)cc2Cl)c(-c2ccccc2)c1,x,-6.0,48.7*,-2.3,-20.8
O=C(Nc1ccc(F)cc1)Nc1ccccc1F,-5.0,27.6,74.4*,54.9,-3.7
